About 2,700 (4%) of roughly 68,000 compounds showed an effect of 50% or more. The sample as a whole holds a higher share of strong results than the screen did.

The subject of this assay is Plasmodium berghei. Nature of the assay: Screen against P. berghei liver stage (PbLuc), transformed with Luciferase, at 2uM. Type of assay: functional, HepG2. Conditions: tested at 2 uM.
For the compound `CC(=O)N1CCN(c2cc(-n3cccc3)ncn2)CC1`, the INHIBITION is recorded as 35.36%.

`COc1ccc(Cl)cc1C(=O)NCC1CCN(C(=O)c2ccoc2)CC1`: the INHIBITION stood at 17.33%.

For the compound `CC(C)CS(=O)(=O)N1C[C@@H]2C[C@H](C(=O)N3CCN(C)CC3)[C@H](C1)O2`, the INHIBITION is -26.46%.

As for `O=C(N[C@@H]1CN(Cc2ccccc2)C[C@@H]2CCCO[C@@H]21)C1CC1`, the INHIBITION was 50.9%.

On to `Cc1ccccc1C(NC(=O)CCCS(C)(=O)=O)C(C)(C)C` (stereo not drawn), for which the INHIBITION is given as 33.22%.

In the case of `COCc1cccc(NCc2cccnc2)c1`, the INHIBITION is -12.52%.

Consider `CS(=O)(=O)c1ccc(CC(=O)N2CCN3CCNC(=O)C3C2)cc1` (stereo not drawn), for which the INHIBITION is reported as 83.83%.

Consider `Cc1nn(C)c(N(C)C)c1CNCC(O)c1ccccc1F` (stereo not drawn), for which the INHIBITION was 49.9%.

As to `CCS(=O)(=O)c1ccc2oc([C@H]3CCN(Cc4ccccn4)C3)nc2c1`, the INHIBITION amounted to 30.4%.

For `Cn1cnnc1CNC(=O)C1CCCN(Cc2ccccc2)C1` (stereo not drawn), the INHIBITION turned out to be 6.33%.

Take `CCc1nc(CN2CCCC(Cn3nc(C)nc3C)C2)no1` (stereo not drawn): the INHIBITION is recorded as 70.27%.

Consider `Cc1ccc(F)cc1C(=O)OCC1CCCN1C(N)=O` (stereo not drawn), for which the INHIBITION is 5.48%.

With `Cc1ncoc1C(=O)N1CCOC(CC2CCCCC2)C1` (stereo not drawn), the INHIBITION was found to be -78.64%.

In the case of `CN(CCCOc1ccccc1)S(=O)(=O)c1cnn(C)c1`, the INHIBITION came out at -2.63%.

In the case of `O=C(Nc1cc(F)ccc1OCC1CCCO1)N1CCSCC1` (stereo not drawn), the INHIBITION is given as 9.23%.

Consider `Cc1nc(-c2ccncc2)ncc1C(C)NC(=O)CN1CCCC1=O` (stereo not drawn), for which the INHIBITION is given as 28.62%.

With `CS(=O)(=O)N1CCO[C@@H]2CN(C(=O)COC3CCCC3)C[C@@H]2C1`, the INHIBITION is 17.4%.

`COCC1Cn2nnc(-c3cnn(C)c3)c2CN1Cc1ccoc1` (stereo not drawn): the INHIBITION is reported as 19.42%.

With `COc1c(CNC2CCN(c3ccccn3)CC2)c(C(C)C)nn1C`, the INHIBITION was -11.2%.

As to `N#CCCCOc1cccc(CN2CCCC2c2ccc[nH]2)c1` (stereo not drawn), the INHIBITION was determined as -61.99%.

Turning to `O=C([C@@H]1C[C@@H]2CCN(C3CCOCC3)C[C@@H]2O1)N1CCCC1`, the INHIBITION was 65.26%.

Consider `CN(CCCNC(=O)c1cccc(OCC(N)=O)c1)CC(F)(F)F`, for which the INHIBITION turned out to be -163.17%.

For the compound `Cc1nnc(CN(Cc2cccc(Br)c2)C2CC2)o1`, the INHIBITION is recorded as -21.25%.

For the compound `COCC(=O)N1CCCN(Cc2c(C)nc3ccc(Cl)cn23)CC1`, the INHIBITION came to 12.43%.

Take `CN1CCN(CCCNC(=O)CCc2nc3cc(Br)cnc3[nH]2)CC1`: the INHIBITION is reported as 12.87%.

As for `O=C(Cc1csc(-c2ccoc2)n1)NCCC(=O)N1CCCCC1`, the INHIBITION was 45.56%.

In the case of `O=C(Cc1ccc2c(c1)OCO2)N1CCCN(c2nccs2)CC1`, the INHIBITION is reported as 79.21%.

Regarding `Cc1ccc(S(=O)(=O)NC(=O)CCOCc2ccccc2)s1`, the INHIBITION is on record as 53.13%.

Source of the values: ChEMBL document CHEMBL4513216, “Probing the Open Global Health Chemical Diversity Library for Multistage-Active Starting Points for Next-Generation Antimalarials” (ACS Infect Dis, 2020).
